# “And” between values parts separate entries of the source, which are not always exact repeats. Identical values can stand only once. The campaign covered roughly 5,500 compounds. About 2,000 (36%) were called active. Another 18% or so got no clear call; they are omitted. Rule as the data show it: active = normalized growth mostly below about 0.91 (no sharp cut-off); inconclusive = no clear call, values can overlap the other calls; inactive = mostly above about 0.92. Some of the results follow.
# Assay: chemical genetic growth profiling, strain panel (AID 1159580);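 also: tested at 20 µM; growth read once vehicle control cultures reached saturation at 30 °C; 1 = growth at the plate median or of vehicle wells; lower values mean less growth of the strain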
# Conditions: S. cerevisiae deletion strains, growth OD
smiles,measurement,setting,value
CC1=CC2C(CC1=O)C(C)=CCC2C(C)C (stereo unspecified),normalized growth,"locus YAL021C, strain ccr4, stronger effect = lower value",1.02 (inactive)
same,normalized growth,"locus YAL026C, strain drs2, stronger effect = lower value",0.996 (inactive)
same,normalized growth,"locus YAL030W, strain snc1, stronger effect = lower value",1 (inactive)
same,normalized growth,"locus YBL061C, strain skt5, stronger effect = lower value",1.02 (inactive)
same,normalized growth,"locus YBR009C, strain hhf1, stronger effect = lower value",0.98 (inactive)
same,normalized growth,"locus YBR021W, strain FUR4, stronger effect = lower value",0.923 (inactive)
same,normalized growth,"locus YBR023C, strain chs3, stronger effect = lower value",0.992 (inactive)
same,normalized growth,"locus YBR171W, strain sec66, stronger effect = lower value",1 (inactive)
same,normalized growth,"locus YBR229C, strain ROT2, stronger effect = lower value",1.01 (inactive)
same,normalized growth,"locus YBR231C, strain swc5, stronger effect = lower value",0.998 (inactive)
same,normalized growth,"locus YBR279W, strain paf1, stronger effect = lower value",1 (inactive)
same,normalized growth,"locus YCL011C, strain gbp2, stronger effect = lower value",1.01 (inactive)
same,normalized growth,"locus YCL016C, strain dcc1, stronger effect = lower value",1.01 (inactive)
same,normalized growth,"locus YCL029C, strain bik1, stronger effect = lower value",0.976 (inactive)
same,normalized growth,"locus YCL061C, strain MRC1, stronger effect = lower value",0.991 (inactive)
same,normalized growth,"locus YCL069W, strain vba3, stronger effect = lower value",1.01 (inactive)
same,normalized growth,"locus YCR088W, strain abp1, stronger effect = lower value",1 (inactive)
same,normalized growth,"locus YDL005C, strain med2, stronger effect = lower value",1.02 (inactive)
same,normalized growth,"locus YDL035C, strain GPR1, stronger effect = lower value",0.96 (inactive)
same,normalized growth,"locus YDL040C, strain nat1, stronger effect = lower value",1.01 (inactive)
same,normalized growth,"locus YDL074C, strain BRE1, stronger effect = lower value",0.902 (inactive)
same,normalized growth,"locus YDL101C, strain DUN1, stronger effect = lower value",0.966 (inactive)
same,normalized growth,"locus YDL185W, strain tfp1, stronger effect = lower value",0.83 (active)
same,normalized growth,"locus YDL192W, strain arf1, stronger effect = lower value",0.769 (active)
same,normalized growth,"locus YDR001C, strain nth1, stronger effect = lower value",0.996 (inactive)
same,normalized growth,"locus YDR069C, strain doa4, stronger effect = lower value",1.02 (inactive)
same,normalized growth,"locus YDR101C, strain arx1, stronger effect = lower value",0.929 (inactive)
same,normalized growth,"locus YDR137W, strain rgp1, stronger effect = lower value",0.896 (inactive)
same,normalized growth,"locus YDR159W, strain sac3, stronger effect = lower value",1.01 (inactive)
same,normalized growth,"locus YDR162C, strain NBP2, stronger effect = lower value",0.92 (inactive)
same,normalized growth,"locus YDR195W, strain ref2",0.977 (inactive)
same,normalized growth,"locus YDR297W, strain sur2, stronger effect = lower value",1.02 (inactive)
same,normalized growth,"locus YDR318W, strain mcm21, stronger effect = lower value",0.946 (inactive)
same,normalized growth,"locus YDR334W, strain swr1, stronger effect = lower value",1.01 (inactive)
same,normalized growth,"locus YDR335W, strain msn5, stronger effect = lower value",1.01 (inactive)
same,normalized growth,"locus YDR388W, stronger effect = lower value",0.987 (inactive)
same,normalized growth,"locus YDR392W, strain spt3, stronger effect = lower value",0.594 (active)
same,normalized growth,"locus YDR502C, strain sam2, stronger effect = lower value",0.895 (active)
same,normalized growth,"locus YEL003W, strain gim4, stronger effect = lower value",1.02 (inactive)
same,normalized growth,"locus YEL037C, strain rad23, stronger effect = lower value",0.997 (inactive)
same,normalized growth,"locus YEL061C, strain CIN8 (second series), stronger effect = lower value",1.01 (inactive)
same,normalized growth,"locus YEL061C, strain CIN8, stronger effect = lower value",0.911 (active)
same,normalized growth,"locus YER015W, strain faa2, stronger effect = lower value",1 (inactive)
same,normalized growth,"locus YER016W, strain bim1, stronger effect = lower value",1.01 (inactive)
same,normalized growth,"locus YER110C, stronger effect = lower value",1.01 (inactive)
same,normalized growth,"locus YER111C, strain swi4, stronger effect = lower value",0.996 (inactive)
same,normalized growth,"locus YER155C, strain BEM2 (second series), stronger effect = lower value",0.98 (inactive)
same,normalized growth,"locus YER155C, strain BEM2, stronger effect = lower value",0.948 (inactive)
same,normalized growth,"locus YER167W, strain BCK2, stronger effect = lower value",0.937 (inactive)
same,normalized growth,"locus YFR010W, strain ubp6, stronger effect = lower value",1 (inactive)
same,normalized growth,"locus YGL078C, strain dbp3, stronger effect = lower value",0.943 (inactive)
same,normalized growth,"locus YGL086W, strain mad1, stronger effect = lower value",0.888 (active)
same,normalized growth,"locus YGL167C, strain pmr1, stronger effect = lower value",1.01 (inactive)
same,normalized growth,"locus YGL173C, strain kem1, stronger effect = lower value",1.01 (inactive)
same,normalized growth,"locus YGL227W, strain vid30, stronger effect = lower value",1.01 (inactive)
same,normalized growth,"locus YGL240W, strain doc1, stronger effect = lower value",0.998 (inactive)
same,normalized growth,"locus YGL248W, strain PDE1, stronger effect = lower value",0.952 (inactive)
same,normalized growth,"locus YGL253W, strain hxk2, stronger effect = lower value",1 (inactive)
same,normalized growth,"locus YGR135W, strain pre9, stronger effect = lower value",0.881 (active)
same,normalized growth,"locus YGR252W, strain gcn5, stronger effect = lower value",0.972 (inactive)
same,normalized growth,"locus YHR013C, strain ard1, stronger effect = lower value",1.03 (inactive)
same,normalized growth,"locus YHR027C, strain rpn1, stronger effect = lower value",1.01 (inactive)
same,normalized growth,"locus YHR030C, strain SLT2, stronger effect = lower value",0.905 (active) and 0.973 (inactive)
same,normalized growth,"locus YHR079C, strain IRE1 (second series), stronger effect = lower value",0.989 (inactive)
same,normalized growth,"locus YHR079C, strain IRE1, stronger effect = lower value",0.96 (inactive)
same,normalized growth,"locus YHR094C, strain hxt1, stronger effect = lower value",0.989 (inactive)
same,normalized growth,"locus YHR129C, strain ARP1, stronger effect = lower value",0.95 (inactive)
same,normalized growth,"locus YHR142W, strain chs7, stronger effect = lower value",0.981 (inactive)
same,normalized growth,"locus YHR200W, strain rpn10, stronger effect = lower value",0.968 (inactive)
same,normalized growth,"locus YIL066C, strain RNR3, stronger effect = lower value",0.9 (inactive)
same,normalized growth,"locus YIL073C, strain SPO22, stronger effect = lower value",0.91 (inactive)
same,normalized growth,"locus YIL125W, strain kgd1, stronger effect = lower value",0.934 (inactive)
same,normalized growth,"locus YIR030C, strain dcg1, stronger effect = lower value",0.979 (inactive)
same,normalized growth,"locus YJL092W, strain hpr5, stronger effect = lower value",0.998 (inactive)
same,normalized growth,"locus YJL095W, strain BCK1 (second series), stronger effect = lower value",1.01 (inactive)
same,normalized growth,"locus YJL095W, strain BCK1, stronger effect = lower value",0.808 (inactive) and 0.979 (inactive)
same,normalized growth,"locus YJL115W, strain asf1, stronger effect = lower value",1.01 (inactive)
same,normalized growth,"locus YJL129C, strain trk1, stronger effect = lower value",1 (inactive)
same,normalized growth,"locus YJL134W, strain LCB3, stronger effect = lower value",1.02 (inactive)
same,normalized growth,"locus YJL154C, strain vps35, stronger effect = lower value",1.01 (inactive)
same,normalized growth,"locus YJL164C, strain tpk1, stronger effect = lower value",0.994 (inactive)
same,normalized growth,"locus YJL166W, strain qcr8, stronger effect = lower value",0.978 (inactive)
same,normalized growth,"locus YJL168C, strain set2, stronger effect = lower value",0.978 (inactive)
same,normalized growth,"locus YJL187C, strain SWE1 (second series), stronger effect = lower value",0.971 (inactive)
same,normalized growth,"locus YJL187C, strain SWE1, stronger effect = lower value",1 (inactive)
same,normalized growth,"locus YJR043C, strain POL32, stronger effect = lower value",0.98 (inactive)

# Source: PubChem BioAssay AID1159580 (chemical genetic matrix, 2015)
